Values without a mark were called inactive.
Test system: Vero E6 infected with SARS-CoV-2
Experiment: inhibition of SARS-CoV-2 cytopathic effect; higher = more antiviral protection, active = above 15
Conditions: 48 h

Row | SMILES | inhibition of SARS-CoV-2 cytopathic effect (1 nM) [%] | inhibition of SARS-CoV-2 cytopathic effect (8.33 nM) [%] | inhibition of SARS-CoV-2 cytopathic effect (100 nM) [%] | inhibition of SARS-CoV-2 cytopathic effect (833.33 nM) [%] | inhibition of SARS-CoV-2 cytopathic effect (10000 nM)
1 | CC(=O)OCC(=O)[C@@]1(O)CC[C@H]2[C@@H]3CCC4=CC(=O)C=C[C@]4(C)[C@H]3[C@@H](O)C[C@@]21C [prednisolone-acetate] | 0.64 | 0.57 | -0.58 | -0.51 | 0.26%
2 | CO/N=C(\C(=O)N[C@@H]1C(=O)N2C(C(=O)O)=C(CSc3nc(C)c(CC(=O)O)s3)CS[C@H]12)c1csc(N)n1 [cefodizime] | -6.45 | -0.68 | -2 | -0.21 | -4.2%
3 | Cc1ccc(-c2n[nH]c3c2C(c2cccc(O)c2)N(c2ccc(C(=O)O)cc2)C3=O)cc1 (stereo not given) | -0.75 | -0.46 | 3.03 | 3.6 | 5.17%
4 | CC1CCN(CC[C@H]2CCCN2S(=O)(=O)c2cccc(O)c2)CC1 | 1.41 | 2.24 | 2.25 | 2.79 | 0.64%
5 | Cc1cc(O)cc2c1O[C@](C)(CCC[C@H](C)CCC[C@H](C)CCCC(C)C)CC2 [D-delta-tocopherol] | 1.56 | 0.99 | 2.25 | 0.84 | -0.19%
6 | c1ccc2c(Oc3nc(Nc4ccc(N5CCOCC5)cc4)c4ncn(C5CCCCC5)c4n3)cccc2c1 [purmorphamine] | 0.27 | 1.18 | 0.24 | 2.43 | -5.44%
7 | CC1(C)CCC(C)(C)c2cc(C(=O)Nc3ccc(C(=O)O)cc3)ccc21 | 0.12 | 2.74 | 1.53 | 1.49 | 3.21%
8 | Cc1c(F)cc(C(=O)NC2CC2)cc1-c1ccc(C(=O)NCC(C)(C)C)cn1 [losmapimod] | 1.3 | 0.27 | -1.7 | -4.24 | -5.03%
9 | c1ccc2c(Cc3c[nH]c4ccccc34)c[nH]c2c1 [3,3'-diindolylmethane] | 0.74 | 0.3 | 4.3 | 4.76 | 3.8%
10 | Nc1ccc2ncnc(NCCc3ccc(Oc4ccccc4)cc3)c2c1 | -1.24 | 1.54 | -1.53 | 0.25 | -4.62%
11 | OC(CCCN1CCCCC1)(c1ccccc1)c1ccccc1 [diphenidol] | -5.55 | -3.34 | -2.4 | -1.92 | -2.8%
12 | C=C1/C(=C\C=C2/CCC[C@]3(C)[C@@H]([C@H](C)CCCC(O)(C(F)(F)F)C(F)(F)F)CC[C@@H]23)C[C@@H](O)C[C@@H]1O [falecalcitriol] | -0.53 | 0.41 | -1.28 | 0.88 | -2.37%
13 | O=C(O)/C=C/c1ccc(Cn2ccnc2)cc1 [ozagrel] | 0.02 | 3.28 | 0.19 | 0.75 | -0.91%
14 | NC(=O)c1cnc(N[C@@H]2CCCC[C@@H]2N)nc1Nc1cccc(-n2nccn2)c1 | -1.26 | -0.3 | 2.11 | -0.39 | 24.4% (active)
15 | N=C(N)NCCC[C@@H](NC(=O)[C@@H]1CCCN1C(=O)[C@@H]1CSSCCC(=O)N[C@@H](Cc2ccc(O)cc2)C(=O)N[C@@H](Cc2ccccc2)C(=O)N[C@@H](CCC(N)=O)C(=O)N[C@@H](CC(N)=O)C(=O)N1)C(=O)NCC(N)=O [desmopressin-acetate] | -0.33 | -2.9 | 0.69 | 0.25 | 0.02%
16 | CCCN(CCC)C(=O)Cc1c(-c2ccc(Cl)cc2)nc2ccc(Cl)cn12 [alpidem] | -5.3 | -6.64 | -7.76 | -6.87 | -3.74%
17 | Nc1ncn([C@@H]2O[C@H](CO)[C@@H](O)[C@H]2O)c(=O)n1 [azacitidine] | -3.6 | 0.66 | 0.98 | -0.22 | 0.95%
18 | Cc1ccc2c(c1)c1c(n2CCc2ccc(C)nc2)CCN(C)C1 [latrepirdine] | 1.25 | -0.5 | -0.92 | 0.73 | 0.87%
19 | Cc1nnc2ccc(-c3cccc(C(F)(F)F)c3)nn12 | -0.37 | 3.68 | 2.78 | 1.93 | 2.16%

— the supplement of paper PMC13380429
